Inconclusive results are not listed. The source made the active and inactive calls. The calls were made as follows, unless noted: active = hit-call score of the fitted dose curve at least 0.9, where 1 is the maximum; inactive = score below 0.9.
Tests used:
[1] = molecular target: human Retinoid X Receptor beta (RXRb), RXRB (gene 6257) (UniProt P28702); assay: ATG_RXRb_TRANS: Attagene TRANS-FACTORIAL HepG2 Assay for human Retinoid X Receptor beta (RXRb) (AID 2283013; active = hit-call score of the fitted dose curve at least 0.9, where 1 is the maximum)
Method in brief: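 HepG2 cells transiently transfected with multiplexed reporter units driven by GAL4-UAS and exogenous chimeric NR-Gal4 proteins; treated 24 h. Reporter mRNA measured by RT-PCR, 6-FAM labelling and capillary electrophoresis; gain-of-signal fitted versus DMSO baseline.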

[2] = molecular target: human Thyroid Receptor alpha (THRa1), THRA (gene 7067) (UniProt P10827); assay: ATG_THRa1_TRANS: Attagene TRANS-FACTORIAL HepG2 Assay for human Thyroid Receptor alpha (THRa1) (AID 2283014; active = hit-call score of the fitted dose curve at least 0.9, where 1 is the maximum)
Method in brief: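 Reporter transcript induction, read by capillary electrophoresis of 6-FAM-labelled RT-PCR products, reflects activity of a transfected THRa1-Gal4 fusion in HepG2 liver cells. Cells were dosed for 24 h; activity was fitted in the positive direction against DMSO.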

[3] = molecular target: Retinoic acid receptor RXR-alpha (Homo sapiens) (UniProt P19793); assay: ATG_RXRa_TRANS: Attagene TRANS-FACTORIAL HepG2 Assay for human Retinoid X Receptor alpha (RXRa) (AID 2283012; active = hit-call score of the fitted dose curve at least 0.9, where 1 is the maximum)
Method in brief: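 HepG2 cells transiently transfected with multiplexed GAL4-UAS reporter units and chimeric NR-GAL4 fusions, dosed 24 h. Reporter mRNA measured by RT-PCR, FAM labelling, HpaI digestion and capillary electrophoresis; gain-of-signal fitted relative to DMSO baseline.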

[4] = read-out: E-selectin (Homo sapiens) (UniProt P16581); assay: BSK_3C_Eselectin: BioMAP Diversity Plus: 3C Assay for Eselectin Biomarker Activity (AID 2283015); conditions: primary human endothelial cells (HUVEC); actives raise or lower the signal
Method in brief: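 ELISA read-out of E-selectin on endothelial monolayers after 24 h chemical treatment. Human umbilical vein primary cells served as the system, with DMSO defining baseline activity for bidirectional fitting.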

[5] = read-out: Interleukin-1 alpha (IL1a), IL1A (gene 3552); assay: BSK_BE3C_IL1a: BioMAP Diversity Plus: BE3C Assay for Interleukin-1 alpha (IL1a) Biomarker Activity (AID 2283016); conditions: primary human bronchial epithelial cells; actives raise or lower the signal
Method in brief: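 Human primary bronchial epithelial cells (BE3C system) were dosed with compound and IL-1a measured by ELISA 24 h later. Activity was fitted bidirectionally against DMSO baseline; cytotoxicity was tracked in parallel cultures by SRB total-protein staining.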

[6] = read-out: Monocyte Chemoattractant Protein-1 (MCP1), CCL2 (gene 6347); assay: BSK_3C_MCP1: BioMAP Diversity Plus: 3C Assay for Monocyte Chemoattractant Protein-1 (MCP1) Biomarker Activity (AID 2283017); conditions: primary human endothelial cells (HUVEC); actives raise or lower the signal
Method in brief: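 ELISA read-out of MCP-1 from human umbilical vein endothelial cell cultures harvested 24 h post-dosing. Gain or loss of signal was fitted relative to DMSO.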

[7] = read-out: Monocyte Chemoattractant Protein-1 (MCP1), CCL2 (gene 6347); assay: BSK_4H_MCP1: BioMAP Diversity Plus: 4H Assay for Monocyte Chemoattractant Protein-1 (MCP1) Biomarker Activity (AID 2283018); conditions: primary human endothelial cells (HUVEC); actives raise or lower the signal
Method in brief: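 Human umbilical vein endothelial cells (4H system) dosed with chemical; MCP-1 measured by ELISA 24 h after dosing. Bidirectional curve fitting against DMSO negative control as baseline; parallel SRB total-protein staining tracks overt cytotoxicity.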

[8] = read-out: Human Leukocyte Antigen - DR isotype (HLADR), HLA-DRA (gene 3122); assay: BSK_3C_HLADR: BioMAP Diversity Plus: 3C Assay for Human Leukocyte Antigen - DR isotype (HLADR) Biomarker Activity (AID 2283019); conditions: primary human endothelial cells (HUVEC); actives raise or lower the signal
Method in brief: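 ELISA readout of surface HLA-DR on human umbilical vein endothelium, taken 24 h after chemical treatment. Gain- and loss-of-signal were both fitted relative to DMSO.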

[9] = read-out: Interleukin-8 (IL8), CXCL8 (gene 3576); assay: BSK_3C_IL8: BioMAP Diversity Plus: 3C Assay for Interleukin-8 (IL8) Biomarker Activity (AID 2283020); conditions: primary human endothelial cells (HUVEC); actives raise or lower the signal
Method in brief: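 Primary human umbilical vein endothelial cells (3C system) were exposed to test chemical for 24 h, then IL-8 was quantified by ELISA. Responses were fitted bidirectionally against DMSO vehicle as baseline.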

Measured: AC50

Sequence of human Thyroid Receptor alpha (THRa1), THRA (gene 7067) (P10827 whole entry, looked up, the tested form may be a part): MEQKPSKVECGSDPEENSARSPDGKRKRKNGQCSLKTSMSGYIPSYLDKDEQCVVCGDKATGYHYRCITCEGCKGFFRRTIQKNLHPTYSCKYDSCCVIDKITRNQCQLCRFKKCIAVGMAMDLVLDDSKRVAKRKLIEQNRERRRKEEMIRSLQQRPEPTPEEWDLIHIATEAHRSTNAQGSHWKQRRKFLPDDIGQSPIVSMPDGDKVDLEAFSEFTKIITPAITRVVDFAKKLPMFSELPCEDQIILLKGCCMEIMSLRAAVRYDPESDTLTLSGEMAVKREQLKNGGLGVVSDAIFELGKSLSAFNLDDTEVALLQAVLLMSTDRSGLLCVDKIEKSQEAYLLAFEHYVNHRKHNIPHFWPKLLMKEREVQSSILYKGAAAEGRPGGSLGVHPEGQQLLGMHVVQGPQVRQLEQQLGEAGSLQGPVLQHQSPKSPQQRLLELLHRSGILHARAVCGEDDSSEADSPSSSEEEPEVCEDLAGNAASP
Sequence of E-selectin (Homo sapiens) (P16581 whole entry, looked up): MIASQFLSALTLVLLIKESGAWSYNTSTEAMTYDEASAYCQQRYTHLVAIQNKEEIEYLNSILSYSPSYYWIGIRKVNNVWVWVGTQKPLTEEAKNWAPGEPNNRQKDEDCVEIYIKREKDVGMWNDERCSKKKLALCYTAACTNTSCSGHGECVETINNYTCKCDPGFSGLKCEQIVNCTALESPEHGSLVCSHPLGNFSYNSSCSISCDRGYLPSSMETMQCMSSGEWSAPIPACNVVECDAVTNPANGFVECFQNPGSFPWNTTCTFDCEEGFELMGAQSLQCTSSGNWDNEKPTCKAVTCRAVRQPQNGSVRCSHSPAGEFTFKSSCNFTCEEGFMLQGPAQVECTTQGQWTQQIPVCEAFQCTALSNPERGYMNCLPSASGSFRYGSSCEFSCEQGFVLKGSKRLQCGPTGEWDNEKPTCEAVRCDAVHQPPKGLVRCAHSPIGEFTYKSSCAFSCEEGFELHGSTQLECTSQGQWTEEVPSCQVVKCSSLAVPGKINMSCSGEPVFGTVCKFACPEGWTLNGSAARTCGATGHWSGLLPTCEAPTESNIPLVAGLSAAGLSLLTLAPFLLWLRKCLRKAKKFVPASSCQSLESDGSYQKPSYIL
Sequence of human Retinoid X Receptor beta (RXRb), RXRB (gene 6257) (P28702 whole entry, looked up, the tested form may be a part): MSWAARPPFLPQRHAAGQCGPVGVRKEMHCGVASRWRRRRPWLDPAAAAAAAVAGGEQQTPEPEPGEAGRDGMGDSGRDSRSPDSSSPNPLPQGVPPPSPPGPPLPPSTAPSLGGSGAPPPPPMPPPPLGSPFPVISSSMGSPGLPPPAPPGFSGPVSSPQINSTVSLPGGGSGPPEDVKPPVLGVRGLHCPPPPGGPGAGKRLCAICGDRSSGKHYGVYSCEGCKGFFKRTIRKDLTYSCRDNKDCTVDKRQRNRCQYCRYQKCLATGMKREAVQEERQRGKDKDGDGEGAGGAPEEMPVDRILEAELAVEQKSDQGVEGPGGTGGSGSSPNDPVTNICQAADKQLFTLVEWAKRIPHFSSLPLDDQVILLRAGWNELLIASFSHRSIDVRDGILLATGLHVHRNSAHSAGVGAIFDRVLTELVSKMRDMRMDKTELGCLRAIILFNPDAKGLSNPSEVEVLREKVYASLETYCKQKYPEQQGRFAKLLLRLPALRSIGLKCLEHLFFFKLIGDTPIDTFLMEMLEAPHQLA
Sequence of Retinoic acid receptor RXR-alpha (Homo sapiens) (P19793 whole entry, looked up, the tested form may be a part): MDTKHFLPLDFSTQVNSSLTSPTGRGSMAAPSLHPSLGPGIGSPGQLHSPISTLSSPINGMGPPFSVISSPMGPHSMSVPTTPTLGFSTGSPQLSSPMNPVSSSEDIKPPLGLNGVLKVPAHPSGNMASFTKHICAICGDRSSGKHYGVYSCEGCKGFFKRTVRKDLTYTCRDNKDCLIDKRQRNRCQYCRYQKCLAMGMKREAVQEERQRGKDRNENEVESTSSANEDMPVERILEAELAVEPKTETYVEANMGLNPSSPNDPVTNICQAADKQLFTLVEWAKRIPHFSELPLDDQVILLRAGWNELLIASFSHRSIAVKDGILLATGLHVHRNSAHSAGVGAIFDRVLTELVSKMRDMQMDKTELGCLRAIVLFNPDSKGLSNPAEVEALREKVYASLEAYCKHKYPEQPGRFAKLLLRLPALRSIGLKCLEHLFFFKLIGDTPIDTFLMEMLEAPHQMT

NNC(=S)NN
inactive: [1] | [2]

c1cc[c]([Hg][c]2ccccc2)cc1
inactive: [1] | [2]

COP(=S)(OC)Oc1c(Cl)cc(C)cc1Cl
active: [4] 29 µM | [6] 31.4 µM | [7] 3.97 µM | [8] 20 µM
inactive: [3] | [5] | [9]

CCSC(C)CC1CC(=O)C(C(CC)=NOC/C=C/Cl)=C(O)C1 (stereo not drawn)
inactive: [2] | [4] | [5] | [6] | [7] | [8] | [9]

CCOP(=O)(CN(CCO)CCO)OCC
inactive: [1] | [2]

Nc1cccc(Cl)c1
inactive: [2]

CC1(C)CCC(Cc2ccc(Cl)cc2)C1(O)Cn1cncn1 (stereo not drawn)
inactive: [2]

ClCc1ccccn1
inactive: [2]

CCOC(=O)CP(=O)(OCC)OCC
inactive: [2]

COC(=O)Cc1ccccc1
inactive: [4] | [5] | [6] | [7] | [8] | [9]

CC1(C)Cc2cccc(O)c2O1
inactive: [4] | [5] | [6] | [7] | [8] | [9]

O=Cc1cccc(Oc2ccccc2)c1
inactive: [2] | [4] | [5] | [6] | [7] | [8] | [9]
